Consider nine compounds from PubChem BioAssay (NCI).

The panel holds about 83,000 compounds, 20% with a hit somewhere; the sample as a whole holds those more often.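 In brief: 96-well plates, 48 h treatment, single concentration, percent growth endpoint.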 Unmarked numbers belong to inactive results. Calls of active or inactive are those of the source. How the source made its calls: active means growth percent below 10; inactive means the rest.

Holding throughout (test): NCI-60 one-dose screen, 48 h (100 = growth as untreated, 0 = no growth, -100 = all killed)
For one assay, the system named is SR leukemia. To be noted: 10 µM unless noted.
The subject of the next assay is RPMI-8226 leukemia. The note with it: 10 µM unless noted.
Another assay concerns OVCAR-8 ovarian. To be noted: 10 µM unless noted.
Another assay relates to OVCAR-5 ovarian. The note with it: 10 µM unless noted.
For another assay, the system named is OVCAR-4 ovarian. To be noted: 10 µM.
The test system of another assay is IGROV1 ovarian. To be noted: 10 µM unless noted.
The test system of a further assay is OVCAR-3 ovarian. To be noted: 10 µM unless noted.
The next assay relates to HS 578T breast. The note with it: 10 µM unless noted.
A further assay relates to NCI/ADR-RES ovarian. To be noted: 10 µM unless noted.
In a further assay the test system is T-47D breast. To be noted: 10 µM unless noted.
The test system of the next assay is MDA-MB-435 melanoma. To be noted: 10 µM unless noted.
The next assay deals with SW-620 colon. To be noted: 10 µM unless noted.
In the next assay the test system is HCT-116 colon. The note with it: 10 µM unless noted.
In another assay the test system is HCC-2998 colon. The note with it: 10 µM unless noted.
The test system of a further assay is KM12 colon. To be noted: 10 µM unless noted.
For another assay, the system named is BT-549 breast. The note with it: 10 µM unless noted.
For the next assay, the system named is MCF7 breast. The note with it: 10 µM unless noted.
For the next assay, the system named is SK-OV-3 ovarian. To be noted: 10 µM unless noted.

Turning to `COc1ncc(-c2ccc3nccc(C#CCCCCC(=O)O)c3c2)cc1NS(=O)(=O)c1ccc(F)cc1F`, the growth in the assay on SR leukemia was 63.8%; in the assay with RPMI-8226 leukemia, 47.4%; with OVCAR-8 ovarian, 35.4%; in the assay on OVCAR-5 ovarian it was 22.7%; in the assay with OVCAR-4 ovarian, 50.3%; with IGROV1 ovarian, -13% (active). In addition, the growth in the assay with OVCAR-3 ovarian was 19.8%; in the assay with HS 578T breast it was -10.2% (active); in the assay with NCI/ADR-RES ovarian, 56%; with T-47D breast, -18.1% (active); with MDA-MB-435 melanoma, 29.5%; in the assay with SW-620 colon, 50.7%. For the same compound, the growth in the assay with HCT-116 colon is 41.1%; in the assay on HCC-2998 colon, 29.4%; with KM12 colon, 41.6%.
With `COc1ccc2c(c1)c(-c1noc(C(=O)c3cn(C)c4ncc(Br)cc34)n1)cn2C`, the growth in the assay on SR leukemia was 64%; in the assay with RPMI-8226 leukemia, 62.2%; in the assay on OVCAR-8 ovarian it was 74.4%; with OVCAR-5 ovarian, 80.4%; in the assay on OVCAR-4 ovarian, 42.9%; with IGROV1 ovarian, 54.3%. Also, the growth in the assay on HS 578T breast was 27.8%; in the assay with NCI/ADR-RES ovarian, 59.7%; with T-47D breast it was 49.7%; with BT-549 breast, 82.7%; in the assay with MDA-MB-435 melanoma it was 63.1%; in the assay with SW-620 colon, 43.6%. Moreover, the growth in the assay with MCF7 breast was 79.9%; with HCT-116 colon it was 50.3%; in the assay on HCC-2998 colon, 92.9%; in the assay on KM12 colon, 66.7%.
As to `CCOC(=O)c1nn(C2CCCCO2)c2ccc(NS(=O)(=O)c3ccc(C)cc3)cc12` (stereo unspecified), the growth is 107% in the assay on SR leukemia; 98.3% in the assay on RPMI-8226 leukemia; 96.9% in the assay on OVCAR-8 ovarian; 110% in the assay with OVCAR-5 ovarian; 87.2% in the assay on OVCAR-4 ovarian; 104% in the assay with OVCAR-3 ovarian. In addition, the growth in the assay with HS 578T breast was 94.9%; with NCI/ADR-RES ovarian it was 99.6%; with T-47D breast it was 80%; with BT-549 breast, 91.8%; in the assay with MDA-MB-435 melanoma, 100%; in the assay on SW-620 colon, 98.1%. Moreover, the growth was 93.1% with MCF7 breast, 87.8% in the assay on HCT-116 colon, 107% with HCC-2998 colon and 104% in the assay on KM12 colon.
For the compound `Cn1cc(-c2noc(C(=O)c3cn(C)c4ncc(Br)cc34)n2)c2ccccc21`, the growth is 95.6% with SR leukemia; 84.6% with RPMI-8226 leukemia; 101% in the assay with OVCAR-8 ovarian; 90.2% in the assay with OVCAR-5 ovarian; 100% with OVCAR-4 ovarian; 87.8% in the assay on IGROV1 ovarian. In addition, the growth in the assay with OVCAR-3 ovarian was 106%; with HS 578T breast it was 99.7%; with NCI/ADR-RES ovarian it was 106%; with T-47D breast, 99.7%; in the assay with BT-549 breast, 98%; in the assay on MDA-MB-435 melanoma, 99.9%. Moreover, the growth with MCF7 breast was 90.5%; in the assay on HCT-116 colon, 99.6%; in the assay on HCC-2998 colon, 108%; with KM12 colon it was 96.7%.
In the case of `CCc1ccc(NC(=O)N[C@@H](Cc2cc(F)cc(F)c2)C(=O)N[C@@H]2C(=O)N3C[C@H](O)C[C@H]3C(=O)N3CCOC[C@H]3C(=O)N[C@@H](C)C(=O)N3C[C@H](C)C[C@H]3C(=O)O[C@H]2C)cc1`, the growth in the assay on SR leukemia is 48.3%; in the assay on RPMI-8226 leukemia it was 17.2%; in the assay with OVCAR-8 ovarian, 62.3%; in the assay on OVCAR-5 ovarian, 46.3%; in the assay on OVCAR-4 ovarian it was 12.8%; in the assay on IGROV1 ovarian, 49.4%. Besides, the growth is 41.2% in the assay on HS 578T breast; 18.2% in the assay on T-47D breast; 11.3% in the assay on BT-549 breast; 21.5% in the assay on MDA-MB-435 melanoma; 48.5% in the assay with SW-620 colon; 13.7% with HCT-116 colon. Further, the results for the growth with HCC-2998 colon and with KM12 colon were 32.1% and 42.7%, respectively.
As to `CNC(=O)c1cc(Oc2cccc3nc(NC(=O)Nc4cc(C(F)(F)F)cc(C(F)(F)F)c4)ccc23)ccn1`, the growth with SR leukemia is 47.9%; in the assay with RPMI-8226 leukemia, 41.1%; in the assay with OVCAR-8 ovarian it was 37.2%; in the assay with OVCAR-5 ovarian it was 33.3%; with OVCAR-4 ovarian, -38.2% (active); in the assay on IGROV1 ovarian, 51.4%. Besides, the growth in the assay with OVCAR-3 ovarian was -15% (active); with HS 578T breast, 22.2%; with T-47D breast, 15.5%; in the assay on BT-549 breast, 46.1%; with MDA-MB-435 melanoma, 40.2%; in the assay with SW-620 colon, 63.8%. Besides, the growth is 50.4% in the assay with MCF7 breast, 36.7% in the assay with HCT-116 colon, 79.7% with HCC-2998 colon and 53.8% in the assay on KM12 colon.
Turning to `Cc1ccc(NCCN2CCCCC2)c2c(=O)c3ccccc3sc12`, the growth with SR leukemia was 15.3%; in the assay on RPMI-8226 leukemia, -17.1% (active); in the assay on OVCAR-8 ovarian, 29.2%; with OVCAR-5 ovarian, 43.2%; in the assay with OVCAR-4 ovarian, 56.9%; in the assay on OVCAR-3 ovarian it was 58.5%. Further, the growth is -8.32% (active) with HS 578T breast; 28.7% in the assay on T-47D breast; 58.6% with BT-549 breast; 31.4% with MDA-MB-435 melanoma; 15.3% in the assay on SW-620 colon; -3.15% (active) in the assay with MCF7 breast. The growth in the assay with HCT-116 colon was 18%; with HCC-2998 colon, 33.3%; in the assay with KM12 colon, 32.6%.
Take `Cn1cc(-c2nnc(-c3ccccc3)s2)c2cc(Br)cnc21`: the growth was 90.7% in the assay with SR leukemia; 85.8% with RPMI-8226 leukemia; 94.4% with OVCAR-8 ovarian; 94.9% in the assay with OVCAR-5 ovarian; 68% in the assay on OVCAR-4 ovarian; 84.5% with OVCAR-3 ovarian. Besides, the growth in the assay on HS 578T breast is 79.9%; in the assay with NCI/ADR-RES ovarian, 90.4%; in the assay on T-47D breast it was 44%; with BT-549 breast, 104%; with MDA-MB-435 melanoma, 92.6%; in the assay on SW-620 colon, 82.5%. For the same compound, the growth with MCF7 breast is 40.5%; with HCT-116 colon, 108%; in the assay with HCC-2998 colon, 101%; with KM12 colon, 87.6%.
For `O=c1[nH]c2cc(Cl)c(Cl)cc2n2cc3ncccc3c12`, the growth in the assay with SR leukemia was 27.4%; in the assay on RPMI-8226 leukemia, 76.1%; with OVCAR-8 ovarian, 82.4%; in the assay with OVCAR-5 ovarian, 146%; in the assay on SK-OV-3 ovarian, 98.9%; with IGROV1 ovarian it was 86.2%. The growth was 84.5% in the assay with OVCAR-3 ovarian; 99.2% with HS 578T breast; 81.8% in the assay with NCI/ADR-RES ovarian; 49% in the assay with T-47D breast; 109% with BT-549 breast; 87% with MDA-MB-435 melanoma. Further, the growth was 53.4% in the assay on SW-620 colon; 30.4% in the assay on MCF7 breast; 71.1% in the assay with HCT-116 colon; 88% in the assay on HCC-2998 colon; 78.4% in the assay with KM12 colon.
